In patent US20200347384, “Screening artificial nucleic acids by particle display” (THE REGENTS OF THE UNIVERSITY OF CALIFORNIA, published 2020) one finds binding signal data, which are given here for two sequences.

The target in assay [1] is T1, HIV-1 reverse transcriptase (HIV RT) (Human immunodeficiency virus, UniProt P03366;P03366 P03366:600-1159,P03366:600-1039). The experiment in a line: MST; two 5' flanking nucleotides deleted. Conditions: tags: His-tag (inferred from Ni-NTA immobilisation); XNA; TNA at all positions.
For assay [2], the target named is T1, HIV-1 reverse transcriptase (HIV RT). The experiment in a line: MST; five 3' flanking nucleotides deleted. The note with it: tags: His-tag (inferred from Ni-NTA immobilisation); XNA; TNA at all positions.

Take TAGTAAATTGATTTAAAAATTTCATAAATGCTACATAA: in assay [1], the binding signal was ~3 fold reduction in affinity.

In the case of AATAGTAAATTGATTTAAAAATTTCATAAATGCTA, in assay [2], the binding signal is ~3 fold reduction in affinity.
